From PubChem BioAssay AID1159580 (chemical genetic matrix, 2015)
About 2,000 (36%) of roughly 5,500 compounds were called active. Not shown: some 18% with an inconclusive outcome. Rule as the data show it: active = normalized growth mostly below about 0.91 (no sharp cut-off); inconclusive = no clear call, values can overlap the other calls; inactive = mostly above about 0.92. The list shows a part of the results.

Assay: chemical genetic growth profiling, strain panel (AID 1159580);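 also: tested at 20 µM; growth read once vehicle control cultures reached saturation at 30 °C; 1 = growth at the plate median or of vehicle wells; lower values mean less growth of the strain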
Details: S. cerevisiae deletion strains, growth OD

Measured: normalized growth

CC1=CC2C(CC1=O)C(C)=CCC2C(C)C (stereo unspecified)
inactive: locus YJR066W, strain TOR1, stronger effect = lower value 0.949 | locus YKL009W, strain mrt4, stronger effect = lower value 0.945 | locus YKL068W, stronger effect = lower value 0.978 | locus YKL085W, strain MDH1 (second series), stronger effect = lower value 0.932 | locus YKL085W, strain MDH1, stronger effect = lower value 0.932 | locus YKL160W, strain elf1, stronger effect = lower value 0.992 | locus YKR026C, strain gcn3, stronger effect = lower value 0.983 | locus YKR091W, strain srl3, stronger effect = lower value 1.01 | locus YLL001W, strain dnm1, stronger effect = lower value 0.998 | locus YLL026W, stronger effect = lower value 1.01 | locus YLL041C, strain sdh2, stronger effect = lower value 1 | locus YLR027C, strain aat2, stronger effect = lower value 0.997 | locus YLR039C, strain RIC1, stronger effect = lower value 0.717 | locus YLR058C, strain SHM2, stronger effect = lower value 0.994 | locus YLR102C, strain apc9, stronger effect = lower value 0.985 | locus YLR113W, strain HOG1, stronger effect = lower value 0.968 | locus YLR221C, strain rsa3, stronger effect = lower value 0.979 | locus YLR258W, strain gsy2, stronger effect = lower value 1 | locus YLR262C, strain YPT6 (second series), stronger effect = lower value 0.896 | locus YLR262C, strain YPT6, stronger effect = lower value 0.709 | locus YLR268W, strain sec22, stronger effect = lower value 0.923 | locus YLR320W, strain mms22, stronger effect = lower value 0.9 | locus YLR342W, strain FKS1 (second series), stronger effect = lower value 0.864 | locus YLR342W, strain FKS1, stronger effect = lower value 1.01 | locus YLR357W, strain rsc2, stronger effect = lower value 1.03 | locus YLR370C, strain arc18, stronger effect = lower value 1.02 | locus YLR384C, strain iki3, stronger effect = lower value 1 | locus YML016C, strain PPZ1, stronger effect = lower value 1.01 | locus YML032C, strain rad52, stronger effect = lower value 0.948 | locus YML120C, strain ndi1, stronger effect = lower value 1 | locus YML124C, strain tub3, stronger effect = lower value 0.985 | locus YMR058W, strain fet3, stronger effect = lower value 1.01 | locus YMR078C, strain ctf18, stronger effect = lower value 0.974 | locus YMR125W, strain sto1, stronger effect = lower value 1.01 | locus YMR129W, stronger effect = lower value 1.03 | locus YMR205C, strain PFK2, stronger effect = lower value 0.966 | locus YMR231W, strain pep5, stronger effect = lower value 0.984 | locus YMR307W, strain GAS1, stronger effect = lower value 0.795 | locus YNL067W, strain RPL9B, stronger effect = lower value 0.986 | locus YNL183C, strain NPR1, stronger effect = lower value 0.96 | locus YNL209W, strain ssb2, stronger effect = lower value 1.01 | locus YNL233W, strain BNI4, stronger effect = lower value 0.874 | locus YNL248C, strain rpa49, stronger effect = lower value 0.997 | locus YNL250W, strain rad50, stronger effect = lower value 0.956 | locus YNL271C, strain bni1, stronger effect = lower value 0.936 | locus YNL298W, strain CLA4, stronger effect = lower value 0.924 | locus YNL307C, strain MCK1, stronger effect = lower value 0.914 | locus YNL322C, strain KRE1 (second series), stronger effect = lower value 1.01 | locus YNL322C, strain KRE1, stronger effect = lower value 1 | locus YNR049C, strain mso1, stronger effect = lower value 1.01 | locus YOL006C, strain TOP1, stronger effect = lower value 0.683 | locus YOL012C, strain htz1 0.956 | locus YOL147C, strain pex11, stronger effect = lower value 0.945 | locus YOR001W, strain rrp6, stronger effect = lower value 0.984 | locus YOR061W, strain CKA2, stronger effect = lower value 0.967 | locus YOR069W, strain VPS5, stronger effect = lower value 0.978 | locus YOR070C, strain gyp1, stronger effect = lower value 0.992 | locus YOR080W, strain dia2, stronger effect = lower value 1.01 | locus YOR083W, strain WHI5, stronger effect = lower value 0.966 | locus YOR106W, strain vam3, stronger effect = lower value 0.973 | locus YOR136W, strain idh2, stronger effect = lower value 0.959 | locus YOR144C, strain elg1, stronger effect = lower value 0.969 | locus YOR231W, strain MKK1, stronger effect = lower value 0.993 | locus YOR265W, strain rbl2, stronger effect = lower value 1.01 | locus YOR270C, strain vph1, stronger effect = lower value 0.844 | locus YOR290C, strain snf2, stronger effect = lower value 0.972 | locus YOR316C, strain cot1, stronger effect = lower value 0.983 | locus YPL055C, strain LGE1, stronger effect = lower value 0.938 | locus YPL078C, strain atp4, stronger effect = lower value 0.991 | locus YPL106C, strain sse1, stronger effect = lower value 1.01 | locus YPL240C, strain hsp82, stronger effect = lower value 1.02 | locus YPL256C, strain CLN2, stronger effect = lower value 0.957 | locus YPR119W, strain clb2, stronger effect = lower value 0.978 | locus YPR141C, strain kar3, stronger effect = lower value 0.973 | locus YPR163C, strain tif3, stronger effect = lower value 0.97 | locus YPR167C, strain met16, stronger effect = lower value 0.995
active: locus YKR001C, strain vps1, stronger effect = lower value 0.623 | locus YLR330W, strain CHS5, stronger effect = lower value 0.873 | locus YLR371W, strain rom2, stronger effect = lower value 0.841 | locus YLR418C, strain cdc73, stronger effect = lower value 0.687 | locus YMR223W, strain ubp8, stronger effect = lower value 0.901 | locus YNL071W, strain lat1, stronger effect = lower value 0.913 | locus YNR052C, strain pop2, stronger effect = lower value 0.895 | locus YOR184W, strain ser1, stronger effect = lower value 0.634 | locus YPL051W, strain arl3, stronger effect = lower value 0.886 | strain wtn01, stronger effect = lower value 0.898
